The sample as a whole holds a higher share of hits than the screen did.
HT1080 IDH1KD tx: HT-1080 IDH1 knockdown cell toxicity (counter line) | HT-1080 IDH1 knockdown viability, ATP luminescence, 48 h | Potency, µM (series often up to 46.1 µM), for the others: at the highest dose activity, negative = toxicity, actives largely listed as cytotoxic | hit rate 2% among 360,000;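 note: potency is the fitted concentration of half-maximal effect; 0% = DMSO wells and -100% = cell-free medium wells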
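HT-1080-IDH1KD cells (IDH1 knocked down), 750/well in RPMI with 5% FBS, treated with compound 48 h at 37 degrees C. Viability by CellTiter-Glo luminescence, normalised to DMSO and no-cell wells; concentration-response curves classed.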
IL1B secr inh: blocks inflammasome-driven IL-1 beta release; THP-1 LPS/ATP IL-1B secretion, AlphaLISA, 16 h; hits give low values; activity change, % at 57.5 µM; hit rate 4.7% among 360,000; in the data active = activity change below about -50%; inconclusive = mostly about -30% to -49%
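THP-1 cells pretreated 1 hr with compounds (up to 57.5 uM final), then stimulated with LPS (250 ng/mL final) plus ATP (1.25 mM final); secreted IL-1B measured by AlphaLISA after 16 hr, decreased signal indicating inhibition.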
ALOX12 inh: inhibitors of human 12S-lipoxygenase ALOX12; P18054; purified 12hLO, xylenol orange hydroperoxide absorbance; Potency, µM (series often up to 108 µM), for the others: at the highest dose activity change, negative = inhibition, usual class: inhibitors; hit rate 1.1% among 580,000; note: potency is the fitted concentration of half-maximal effect
Target sequence (P18054 whole entry, looked up): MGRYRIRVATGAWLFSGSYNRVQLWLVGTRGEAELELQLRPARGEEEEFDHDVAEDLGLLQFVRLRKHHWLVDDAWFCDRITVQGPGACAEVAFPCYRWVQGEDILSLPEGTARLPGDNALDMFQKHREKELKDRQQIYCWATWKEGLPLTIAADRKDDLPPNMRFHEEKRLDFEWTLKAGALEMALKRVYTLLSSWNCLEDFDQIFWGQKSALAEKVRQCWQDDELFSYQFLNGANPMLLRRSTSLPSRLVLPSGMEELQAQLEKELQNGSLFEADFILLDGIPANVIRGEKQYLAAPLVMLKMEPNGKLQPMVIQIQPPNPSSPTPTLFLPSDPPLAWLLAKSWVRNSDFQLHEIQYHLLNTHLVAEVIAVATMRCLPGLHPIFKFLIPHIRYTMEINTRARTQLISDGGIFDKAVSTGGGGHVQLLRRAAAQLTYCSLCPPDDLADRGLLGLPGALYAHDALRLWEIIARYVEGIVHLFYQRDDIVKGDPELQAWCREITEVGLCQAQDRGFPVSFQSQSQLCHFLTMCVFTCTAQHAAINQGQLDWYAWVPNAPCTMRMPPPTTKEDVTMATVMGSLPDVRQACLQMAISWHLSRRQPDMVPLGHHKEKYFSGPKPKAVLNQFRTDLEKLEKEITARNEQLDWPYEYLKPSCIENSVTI
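Hydroperoxide product was detected by ferrous iron/xylenol orange as the 573 to 405 nm absorbance ratio. Arachidonic acid at 40 uM (final) was turned over for 30 min at room temperature by 150 nM human 12hLO, pH 7.0 Hepes buffer, after 15 min compound preincubation.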
TDP1 cell CPT: DT40-hTDP1 cell growth loss with CPT. AID 686979. hit rate 12% among 420,000. chicken DT40 Tdp1-/-;hTDP1 cells + 20 nM CPT, ATP luminescence, 48 h. Potency, µM (titrated, usually from 46.2 µM), without a hit: at the highest dose activity change, negative = growth inhibition, hits mostly inhibitors; note: potency is the fitted concentration of half-maximal effect; nearly all actives have a fitted effect of over 55% in size
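Chicken DT40 Tdp1-/- cells complemented with human TDP1, 400 cells/well, exposed to compounds plus 20 nM camptothecin for at least 48 h at 37 C; viability read as ATP content by CellTiter-Glo luminescence.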
HT1080-NT tox: kills 2HG-producing HT-1080-NT fibrosarcoma cells. HT-1080-NT fibrosarcoma viability, CellTiter-Glo ATP luminescence, 48 h. Potency, µM (highest dose often 46.1 µM), for inactives: at the highest dose activity, negative = less viability, actives largely listed as cytotoxic. hit rate 1.6% among 360,000;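 note: NT is the 2HG producing partner of a matched IDH1 knockdown line; potency is the fitted concentration of half-maximal effect; 0% = DMSO-treated cells and -100% = media-only wells without cells; nearly all actives have a fitted effect of over 55% in size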
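Luminescent CellTiter-Glo readout after 48 hours of compound exposure at 37 degrees C defined viability of HT-1080-NT cells. Activity was normalized to DMSO wells and cell-free media wells; concentration-response curves were fitted and assigned curve classes.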
DT40 TDP1 no CPT: qHTS for Inhibitors of human tyrosyl-DNA phosphodiesterase 1 (TDP1): qHTS in cells in absence of CPT | DT40 Tdp1-/- hTDP1 cells, no CPT, ATP luminescence, 48 h | Potency, µM (top dose mostly 46.2 µM), without a hit: at the highest dose activity change, negative = growth inhibition, actives largely listed as inhibitors | hit rate 15% among 420,000; note: potency is the fitted concentration of half-maximal effect; nearly all actives have a fitted effect of over 55% in size
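Cells were dispensed at 400 per well, compounds added by pin tool, plates incubated ≥48 hr at 37 °C, then CellTiter-Glo added for 30 min at room temperature before luminescence reading. Line: DT40 Tdp1-/- complemented with hTDP1; camptothecin omitted.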
An asterisk follows results filed as active; ? = inconclusive; nt = not tested or not shown; [ ] = another dose, or the depositor's remark. Unless noted, calls come from the whole dose curve; as a rule, active = well fitted curve in the direction sought with a large enough effect; inconclusive = small, poorly fitted or top-dose-only effect, or another doubt; inactive = no such curve, though single readings can be large; an effect the other way counts as inactive or inconclusive. Unless noted, % is set by controls: 0 for no effect and ±100 for the full control effect.

SMILES	HT1080 IDH1KD tx	IL1B secr inh	ALOX12 inh	TDP1 cell CPT	HT1080-NT tox	DT40 TDP1 no CPT
O=C(COc1ccc(Cl)cc1)Nc1cc2c3c(c1)CC(=O)N3CCC2	-1.0%	15.0	-9.2%	20.6µM*	-3.8%	20.6µM*
O=C(Nc1ccc(NC(=O)c2ccc3c(c2)OCCO3)cc1)c1ccccc1	?	30.3	14.4%	?	16.4µM*	-3.6%
Cn1nc([N+](=O)[O-])nc1Oc1ccccc1F	-2.1%	-1.5	16.5%	-1.7%	12.3%	-5.9%
CCOc1ccc(OCCC(=O)OCC(=O)Nc2ccc(Cl)cn2)cc1	9.6%	9.4	14.5%	-2.0%	9.0%	-1.9%
CCn1c(SCc2ccccc2)nnc1-c1cccs1	?	-21.6	-3.3%	18.4µM*	-7.7%	6.51µM*
O=C1N[C@@H](c2ccccc2)COC(=O)[C@@H](Cc2ccc(F)cc2)C/C=C\C[C@H]1CC(=O)N(CCO)Cc1ccccc1	?	?	?	14.6µM*	?	10.3µM*
CC(C)C(=O)N1CCC(N2CC(OCC3CC3)C23CCCCC3)CC1 (configuration not stated)	nt	nt	22.1%	nt	nt	nt
COc1ccc(CNC(=O)C2CCN(c3nc4ccccc4nc3OC)CC2)cc1	nt	nt	-6.0%	nt	nt	nt
Cc1ccc(-c2nn3c(C)nnc3s2)cc1NC(=O)c1ccc(-c2ccc(Cl)cc2Cl)o1	?	21.4	-19.6%	7.31µM*	?	6.51µM*
COC(=O)c1cc(CNC(=O)c2cccc(F)c2)cc(NC(=O)c2ccccc2OC)c1	nt	nt	11.5%	?	nt	?
O=C(COc1ccccc1)Nc1cc(S(=O)(=O)N2CCOCC2)ccc1N1CCCC1	20.5%	15.2	8.6%	-18.7%	5.8%	-7.0%
CCCCCN(C(=O)CCC(=O)OCc1cc(C)ccc1C)c1c(N)n(CCCC)c(=O)[nH]c1=O	-18.8%	-63.4*	nt	23.1µM*	-25.9%	25.9µM*
O=c1[nH]nc2n1CCC(NS(=O)(=O)Cc1ccccc1F)CC2 (configuration not stated)	nt	nt	15.9%	nt	nt	nt
CCN1CCN(c2ccc(NC(=O)CCc3c(C)nc4c(-c5ccc(F)cc5)c(C)nn4c3C)cc2)CC1	-27.1%	?	?	10.3µM*	-6.1%	5.8µM*
CC1CCCCC1NC(=O)c1c(O)nc2ccccn2c1=O (configuration not stated)	-0.5%	81.2	3.2%	?	?	20.6µM*
O=C(Cn1nnc(-c2ccc3c(c2)OCO3)n1)Nc1ccccc1C(=O)O	-11.6%	15.9	22.4µM*	-9.4%	1.5%	-3.7%
COc1cc2c(NC3CCN(C)CC3)nc(N3CCCCC3)nc2cc1OCCOCCN(C)C	nt	nt	nt	11.2µM*	nt	?
CCOC(=O)c1ccc(-c2c(-c3ccc4c(c3)OCO4)noc2C)cc1F	-10.5%	20.5	0.6%	15.8µM*	-0.8%	?
O=C(Nc1nnc(C2CC2)s1)c1csc(NC2CCCC2)n1	nt	nt	11.1%	nt	nt	nt
Cn1ccc2c(N(Cc3ccccc3)Cc3ccccc3)cc3c(c21)C1CCC3O1 (configuration not stated)	-16.1%	0.0	11.2µM*	?	-19.4%	18.4µM*
COc1ccc(Cl)cc1-c1cc(C(=O)NC2CCCCC2)[nH]n1	?	-12.0	-4.0%	?	?	?
O=C1c2ccccc2NC(c2ccc(Br)s2)N1O (configuration not stated)	?	23.0	-33.1%	10.3µM*	?	11.6µM*
CN(C)S(=O)(=O)NCC1CCCN(C(=O)Cc2ccc3c(c2)OCO3)C1 (configuration not stated)	nt	nt	41.9%	nt	nt	nt
CCOC(=O)c1sc2nc(C)nc(NCCc3ccccn3)c2c1C	3.9%	-54.7*	-25.7%	20.6µM*	14.7%	20.6µM*
COc1ccc(C(=O)NCC(c2cccs2)S(=O)(=O)c2ccc(C)cc2)cc1 (configuration not stated)	nt	nt	-24.7%	23.1µM*	nt	14.6µM*
SMILES	HT1080 IDH1KD tx	IL1B secr inh	ALOX12 inh	TDP1 cell CPT	HT1080-NT tox	DT40 TDP1 no CPT
Cc1ccc(Cn2nnc3c(=O)n(CC(=O)N4CCCCCC4)cnc32)cc1	nt	nt	5.8%	nt	nt	nt
COc1ccc(-c2csc(N(CCCN(C)C)C(=O)c3ccc(C(C)(C)C)cc3)n2)cc1	16.4µM*	-80.4*	-17.1%	?	?	?
CC1C(=O)CC(c2ccc([N+](=O)[O-])cc2)NC1c1ccc([N+](=O)[O-])cc1 (configuration not stated)	?	-19.3	0.0%	?	?	?
Cc1ccc(Cn2cc(S(=O)(=O)c3ccc(Cl)cc3)c(=O)c3cc(F)ccc32)cc1	-25.2%	-10.2	-3.1%	-27.8%	0.7%	7.31µM*
CCCc1c(C)nc2ccc(OC)cc2c1SCCC(=O)O	-13.6%	30.6	-24.6%	?	-1.9%	8.2µM*
COc1ccc(N2C(=O)CSC23CCC(C(C)(C)C)CC3)cc1 (configuration not stated)	3.9%	-1.6	6.6%	?	-2.0%	18.4µM*
CNC(=O)c1ccccc1Sc1cccc2cccc(C(=O)O)c12	18.8%	6.6	7.2%	-0.4%	10.6%	9.8%
CCN(CC)c1c(C)nc2ccc(C(=O)Nc3cc(-c4ccccc4)ccc3OC)cn12	?	?	1.6%	?	?	18.4µM*
CNC(=O)c1sc(N2N=C3/C(=C\c4ccccc4)CCCC3C2c2ccccc2)nc1C (configuration not stated)	-2.2%	-10.7	-17.8%	?	-7.2%	25.9µM*
O=C(CN1CC[n+]2c(-c3cccs3)csc21)c1ccc(Br)cc1	-1.7%	?	-23.2%	1.84µM*	-6.4%	3.66µM*
Cc1cc(OCCCn2ccnc2)ccc1C(C)C	-1.8%	-20.7	-19.9%	?	5.0%	20.6µM*
CC(C)(C)n1nnnc1C(c1ccc(C#N)cc1)N1CCCC2(CCCCC2)C1 (configuration not stated)	1.6%	?	13.4%	20.6µM*	7.8%	23.1µM*
COC(=O)c1cnc(N2CCN(c3ccccc3F)CC2)c2ccccc12	nt	nt	-12.7%	?	nt	16.4µM*
COc1ccc(C(=O)NCc2nnc(SCC(=O)Nc3nnc(C)s3)o2)cc1OC	2.4%	19.6	6.9%[57.4 µM]	-7.8%	9.6%	-11.6%
